Assay outcomes (PubChem)
Shown are actives, neighbours in structure and some others; about 0.53% of the full set was active somewhere.
Rango dissoc inh – inhibition of RanGTP-driven Rango-importin beta dissociation. O95149+P62826. Biochemical FRET Rango-importin beta, RanGTP-induced dissociation. Potency, µM (series often up to 46.1 µM), for the others: top-dose activity change, negative = inhibition. actives 0.071% (n = 340,000). AID 540253; also: potency is read from the fitted curve at half-maximal effect; % of control where 0% means no effect; nearly all actives have a fitted effect of over 45% in size
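Recombinant Rango FRET biosensor (EYFP–snurportin 1 IBB–cerulean CFP10) at 0.1 uM premixed with 0.25 uM importin beta in PBS, 1 mM DTT, 0.02% Tween-20, 0.1% BSA. Compound added 5 min; RanGTP-RCC1 (0.6 uM Ran, 2 mM GTP, 0.2 uM RCC1) then triggers release, read at 45 min.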
Giardia kill – kills Giardia lamblia | Giardia lamblia trophozoite viability | actives 0.15% (n = 340,000) | activity change, % at 7.66 µM, hits read low; in the data active = activity change below about -80%; inconclusive = between about -30% and that limit;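 also: parasites exposed to compound for two days anaerobically before the ATP read; % is scaled to controls: 0 for no effect and ±100 for the full control effect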
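Giardia lamblia trophozoites (100 cells/well) were incubated with compounds for 48 h at 37 deg C under anaerobic conditions. Viability was read as ATP content by one-step luminescence after 15-30 min at room temperature.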
MmCpn inh – blocks the Methanococcus maripaludis chaperonin Mm-Cpn | purified Mm-Cpn ATPase, ADP Transcreener TR-FRET | Potency, µM (highest dose often 76.9 µM), without a hit: at the highest dose activity, negative = inhibition, actives largely listed as inhibitors | actives 0.031% (n = 330,000); active = well fitted inhibition curve with a large enough effect; inconclusive = small, poorly fitted or top-dose-only effect; also: potency is read from the fitted curve at half-maximal effect; % is scaled to controls: 0 for no effect and ±100 for the full control effect; nearly all actives have a fitted effect of over 80% in size
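Inhibition of chaperonin ATP hydrolysis is measured as reduced ADP production, detected by competitive TR-FRET in which signal falls with ADP. Final enzyme 25 nM and ATP 10 uM, reacted 30 min at 37°C.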
Rango complex inh – Rango-importin beta binding inhibition. AID 540263. Potency, µM (series often up to 92.2 µM), for the others: top-dose inhibition of complex formation. Q14974. actives 0.031% (n = 340,000). Rango CFP/YFP FRET sensor + importin beta, 45 min;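 also: potency is read from the fitted curve at half-maximal effect; 0% = DMSO wells and 100% = buffer wells lacking importin beta; nearly all actives have a fitted effect of over 15% in size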
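FRET biosensor Rango (snurportin 1 IBB between N-terminal EYFP and C-terminal Cerulean), 50 nM in PBS/1 mM DTT/0.02% Tween-20/0.1% BSA, preincubated 5 min RT with compound; 0.125 microM importin beta added, 45 min RT, CFP/YFP FRET ratio read.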
CCT chaperon mod – changes cytosolic chaperonin activity; purified chaperonin ATPase assay, HTRF ADP detection, 30 min; activity change, % (no concentration beside the values), hits read low; actives 0.3% (n = 360,000); AID 651819; in the data active = activity change below about -30%; also: % is scaled to controls: 0 for no effect and ±100 for the full control effect
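ATPase activity: ADP formed was measured by HTRF Transcreener (665/615 nm ratio) after 30 min at 37 deg C with 10 uM ATP. Compounds screened at one 76 uM concentration against 40 or 20 nM TRiC in Tris pH 7.4/KCl/MgCl2/DTT buffer.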
Active calls of the source: *; ? = inconclusive; . = no result shown. Unless noted, calls follow the shape of the full dose curve.

SMILES	Rango dissoc inh	Giardia kill	MmCpn inh	Rango complex inh	CCT chaperon mod
COc1ccc(Br)cc1C1NC(c2ccc3c(c2)OCO3)=CC(c2cc(Cl)ccc2O)N1 (configuration not stated)	.	2	.	.	.
C=CCn1c(=S)[nH]c2scc(-c3cccs3)c2c1=O	2%	5	50µM*	-1%	1
COC(=O)c1ccc(NC(=S)N2CCN(C(=O)c3ccco3)CC2)cc1	7%	-2	-3%	-4%	-40*
CCc1nnc(NC(=O)CN2CCC(O)(c3ccccc3OC)CC2)s1	7%	-4	1%	-3%	-2
COc1ccc(C(=O)N(Cc2ccccc2)Cc2ccc(OC)c(COc3ccc(NC(C)=O)cc3)c2)cc1	.	-17	.	.	.
COc1ccc2cc(C3(C)NC(=O)N(CC(=O)NCC(F)(F)F)C3=O)ccc2c1 (configuration not stated)	4%	12	1%	1%	-33*
Cc1nnc(SCC(=O)NCc2ccccc2F)c2nn(-c3ccc(Cl)cc3)c(C)c12	.	-16	.	.	.
O=C(O)c1cccc(-n2cccc2/C=C2/NC(=O)N(c3ccc(Cl)cc3)C2=O)c1	16µM*	-23	-2%	?	-3
O=C(c1ccc2c(=O)n(CCc3ccccc3)c(=O)[nH]c2c1)N1CCN(C(=O)c2ccco2)CC1	.	-2	.	.	.
COc1ccc(-c2sc(N)nc2-c2ccccc2)cc1	.	6	.	.	.
CCOC(=O)C1=C(C)N=c2s/c(=C\c3ccc(O)c([N+](=O)[O-])c3)c(=O)n2C1c1ccccc1OC (configuration not stated)	-20%	?	1%	4%	0
COC(=O)C1=C[C@@H](C(=O)OC)C2C3=C(C(=O)[C@]2(CC(C)C)NC(=O)c2ccccc2)[C@H](C)n2c(=O)n(-c4ccccc4)c(=O)n2[C@@H]3C1 (some centres not stated)	.	-5	.	.	.
CCOC(=O)C1=C(C)N=c2s/c(=C/c3cccc([N+](=O)[O-])c3O)c(=O)n2C1c1ccc(OC)cc1OC (configuration not stated)	0%	-80*	1%	0%	1
O=C(O)CCCNC(=O)Cc1ccccc1	-10%	-6	3%	1%	-91*
O=C(Nc1cccc([N+](=O)[O-])c1)c1ccc([N+](=O)[O-])o1	.	.	.	.	2
O=C(Cc1ccc([N+](=O)[O-])cc1)N/N=C/c1ccc([N+](=O)[O-])o1	-31%	-89*	1%	1%	0
O=C(CNC(=O)c1ccccc1)NCC(=O)OCC(=O)c1ccc2ccccc2c1	.	26	.	.	.
Cc1ccc(CNC(=O)c2cc3c(=O)n(C)c4ccccc4c3n2C)cc1	8%	5	0%	0%	-32*
O=C(CN1CCOCC1)NN=Cc1ccc([N+](=O)[O-])o1	.	.	.	.	-4
N#Cc1nc(-c2ccc(OCc3ccc(Cl)cc3)cc2)oc1N1CCCCCC1	.	2	.	.	.
O=C(CN(CC1CCCO1)C(=O)CNS(=O)(=O)c1ccc(Cl)cc1)NCc1ccco1 (configuration not stated)	-3%	-13	-1%	3%	-46*
